The panel holds about 83,000 compounds, 20% with a hit somewhere; the sample as a whole holds those more often.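 Step 1: grow cells in 96-well plates. Step 2: add test compound at a single concentration. Step 3: incubate 48 h. Step 4: record percent growth.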 Unmarked numbers belong to inactive results. The source made the active and inactive calls. The calls were made as follows: active = growth percent below 10; inactive = the rest.
Experiments:
Experiment in all cases: NCI-60 one-dose screen, 48 h (100 = growth as untreated, 0 = no growth, -100 = all killed)
Conditions in all cases: 10 µM unless noted
RPMI-8226 leukemia = system: RPMI-8226 leukemia
OVCAR-8 ovarian = system: OVCAR-8 ovarian
OVCAR-5 ovarian = system: OVCAR-5 ovarian
OVCAR-4 ovarian = system: OVCAR-4 ovarian
SK-OV-3 ovarian = system: SK-OV-3 ovarian
IGROV1 ovarian = system: IGROV1 ovarian
OVCAR-3 ovarian = system: OVCAR-3 ovarian
NCI/ADR-RES ovarian = system: NCI/ADR-RES ovarian
HS 578T breast = system: HS 578T breast
T-47D breast = system: T-47D breast

| Structure (SMILES) | growth (RPMI-8226 leukemia) | growth (OVCAR-8 ovarian) | growth (OVCAR-5 ovarian) [%] | growth (OVCAR-4 ovarian) [%] | growth (SK-OV-3 ovarian) | growth (IGROV1 ovarian) [%] | growth (OVCAR-3 ovarian) | growth (NCI/ADR-RES ovarian) | growth (HS 578T breast) [%] | growth (T-47D breast) |
| --- | --- | --- | --- | --- | --- | --- | --- | --- | --- | --- |
| O=S1(=O)N(Cc2ccccc2)[C@@H](Cc2ccccc2)[C@H](O)[C@H](O)[C@H](Cc2ccccc2)N1Cc1ccccc1 | -7.2% (active) | 7.06% (active) | 41.1 | 15.4 | 6.58% (active) | 10.3 | -22% (active) | -7.86% (active) | – | – |
| Nc1nc(Nc2cccc(F)c2)nc2ccccc12 | 0.232% (active) | 55.9% | 54.1 | 40.4 | 72.7% | 28 | 50.6% | 38.1% | 63.9 | 41.5% |
| O=C(Nc1ccc(I)cc1F)c1cc(Cl)ccc1O | -29.3% (active) | 10.1% | 26.1 | 15 | 4.21% (active) | 16.2 | 4.4% (active) | 9.54% (active) | – | -4.67% (active) |
| COc1ccccc1C(=O)/C=C/c1ccccc1 | -2.98% (active) | 78.1% | 101 | 88.6 | 90.3% | 85.7 | – | 76.4% | – | 81.4% |
| O=c1oc2ccc(Br)cc2c(=O)n1-c1ccc(I)cc1F | -28.3% (active) | 10.4% | 22 | 15.2 | 6.53% (active) | 15.8 | 5.31% (active) | 9.96% (active) | – | -1.18% (active) |
| COc1ccc(-n2c(C(O)c3ccccc3)n[nH]c2=S)cc1 (centres undefined) | 93.3% | 103% | 93.4 | 102 | 101% | 99.1 | 95.8% | 103% | 111 | 97.7% |
| CCN1CCN(C(=S)SCC(=O)Nc2nc3ccc(C)cc3s2)CC1 | 94.7% | 91.9% | 95.3 | 86.2 | 102% | 72 | 106% | 103% | – | 87.8% |
| COc1ccc(CCN2C(=O)/C(=C/c3ccc(C4Oc5ccccc5C5CC(c6cccc(OC)c6)=NN54)cc3)SC2=S)cc1 (centres undefined) | 103% | 102% | 99.9 | 98.9 | 97.7% | 104 | 102% | 104% | – | 100% |
| O=C(Nc1ccc(I)cc1F)c1cc(Br)ccc1O | -18.9% (active) | 7.13% (active) | 23.7 | 12.4 | -4.76% (active) | 16.3 | 8.04% (active) | 7.79% (active) | – | -9.09% (active) |
| CCOC(=O)C1=C(C)c2ccc(OC)c(OC)c2C1 | 85.3% | 95.7% | 102 | 84.7 | 103% | 104 | 117% | 101% | – | – |
| N#Cc1c(N)nc2c(c1N)C(c1ccc(F)cc1)c1ccc(N)cc1O2 (centres undefined) | 103% | 97.5% | 99.1 | 96.7 | 119% | – | 118% | 107% | 95.6 | 92.3% |
| Nc1ccc(C2c3ccccc3Oc3ccccc32)cc1 | 94% | 102% | 101 | 105 | 98.3% | 91.8 | 96.4% | 100% | – | 84.1% |
| Clc1ncccc1Nc1ccc2nnc(-c3ccncc3)n2n1 | 98.9% | 99.3% | 104 | 91.3 | 104% | 82.3 | 102% | 98.7% | – | 86.6% |
| COc1ccc(-c2c(-c3ccc(OC)c(O)c3)cnc3ncnn23)cc1 | 108% | 101% | 103 | 104 | 110% | 110 | 112% | 102% | – | 103% |
| COc1ccc(C2C3=C(COC3=O)N(CCO)c3cc4c(cc32)CCC4)cc1 (centres undefined) | 86.8% | 58.4% | 96.2 | 75.9 | 57.3% | 51.8 | 0.832% (active) | 65.3% | – | 31.5% |
